Measured values taken from PubChem BioAssay (NCI).
Compounds without any hit were thinned out: in the full panel of roughly 79,000, 15% have a hit. Rule as the data show it: active = growth inhibition above about 70%; inactive = the rest.

Tests used:
[1] = NCI Yeast Anticancer Drug Screen. Data for the rad50 strain (AID 155);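 also: 0% = growth of vehicle-only cultures of the same strain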; settings: S. cerevisiae rad50 strain growth inhibition; at 50.0 µM; stronger effect = higher value
Summary of the method: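 Vehicle-treated cultures provide the reference for the growth inhibition reported for compound-exposed, repair-deficient yeast.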

[2] = NCI Yeast Anticancer Drug Screen. Data for the mec2-1 strain (AID 157); settings: S. cerevisiae mec2-1 strain, at 50.0 µM, stronger effect = higher value
Summary of the method: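 Each compound was tested on mec2-1 yeast, a strain altered in DNA damage repair or cell cycle control. Growth inhibition is reported relative to vehicle.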

[3] = NCI Yeast Anticancer Drug Screen. Data for the sgs1 mgt1 strain (AID 161);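 also: 0% = growth of cultures given vehicle only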; settings: S. cerevisiae sgs1 mgt1 strain, at 50.0 µM, stronger effect = higher value
Summary of the method: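 Read-out: growth inhibition vs vehicle controls. Cells: mutant yeast strain deficient in DNA damage repair.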

[4] = NCI Yeast Anticancer Drug Screen. Data for the cln2 rad14 strain (AID 165);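 also: 0% = growth equal to vehicle treated cultures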; settings: S. cerevisiae cln2 rad14 strain, at 50.0 µM, stronger effect = higher value
Summary of the method: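 Test compounds were added to cln2 rad14 yeast cultures; inhibition of growth was then determined by comparison with vehicle treatment.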

[5] = NCI Yeast Anticancer Drug Screen. Data for the bub3 strain (AID 167); settings: S. cerevisiae bub3 mutant strain, at 50.0 µM, stronger effect = higher value
Summary of the method: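 Mutant yeast screening strain plus compound; vehicle-treated cultures serve as the 0% inhibition reference.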

[6] = NCI Yeast Anticancer Drug Screen. Data for the mlh1 rad18 strain (AID 175); settings: S. cerevisiae mlh1 rad18 strain growth inhibition; at 50.0 µM; stronger effect = higher value
Summary of the method: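 Inhibition values reflect reduced growth of mutant yeast versus vehicle-treated controls following compound exposure; the mutations affect DNA damage repair.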

Measured: growth inhibition

CCc1cccc(CC)c1NC(=O)c1ccc(C)cc1
inactive: [1] -6.25% | [2] -30% | [3] 9.4% | [4] 7.2% | [5] -1.35% | [6] -4%

Nc1ccnc2cc(Cl)ccc12
inactive: [1] 17.4% | [2] 4.45% | [3] 3.3% | [4] 2.6% | [5] -4.05% | [6] 26.6%

O=C1c2ccc(O)cc2OC(c2ccc(O)c(O)c2)C1O (configuration not stated)
inactive: [1] 7.6% | [2] -7.25% | [3] 17.8% | [4] 1.85% | [5] 6% | [6] 6.4%

O=[N+]([O-])c1cccc(Cc2nc3ccccc3nc2-c2ccccc2)c1
inactive: [1] 34.9% | [2] 18.2% | [3] 13.7% | [4] 4.1% | [5] 48.6% | [6] 37.7%

O=NN(CCCl)C(=O)NCCc1cccc[n+]1[O-]
inactive: [1] 2.6% | [2] 14.3% | [3] -14.1% | [4] -5.75% | [5] -2.45% | [6] -57.6%

CC1=C(O)/C(=C/C(C)CCC/C(C)=C/C=C/C(C)CCCc2ccoc2)OC1=O (configuration not stated)
inactive: [1] 3.05% | [2] -4.65% | [3] 2.9% | [4] 23.8% | [5] 7.45% | [6] 3.1%

COc1ccc(N=Nc2c(C)c(C#N)c(=S)n(C3OC(COC(C)=O)C(OC(C)=O)C(OC(C)=O)C3OC(C)=O)c2-c2ccccc2)cc1 (configuration not stated)
inactive: [1] -8.55% | [2] -8.9% | [3] -20.6% | [4] 9.05% | [5] 8% | [6] -5.1%

Cc1ccc2c(c1)C1(OC(=O)c3ccccc31)c1ccc(F)cc1O2 (configuration not stated)
inactive: [1] 55% | [2] 12.8% | [3] 36.9% | [4] 36.8% | [5] 22.7% | [6] 18.1%

O=Cc1cccc(/C=N/Nc2nnc(N/N=C/c3cccc(C=O)c3)c3ccccc23)c1
inactive: [1] 30.6% | [2] 26.5% | [3] 35.5% | [4] 33.1% | [5] -3.2% | [6] 17.1%

Cc1ccc(N=NC2Sc3nc4ccccc4n3C2=O)cc1 (configuration not stated)
inactive: [1] -7.1% | [2] 9.75% | [3] -0.7% | [4] -35.5% | [5] 16.3% | [6] 13.2%

CC(=O)Oc1cc(OC(C)=O)c2c(c1)OC(c1ccc(OC(C)=O)c(OC(C)=O)c1)CC2=O (configuration not stated)
inactive: [1] 21.4% | [2] 3.8% | [3] 18.3% | [4] 3.95% | [5] 3.85% | [6] 28%

COc1cc2c(NCCCCCCO[N+](=O)[O-])ncnc2c(OC)c1OC
inactive: [1] 26.6% | [2] -5.7% | [3] 40.8% | [4] 43.8% | [5] 39% | [6] 30.6%

O=C(O)CC(NC(=O)OCc1ccccc1)C(=O)OCc1ccccc1 (configuration not stated)
inactive: [1] 0.55% | [2] 17.9% | [3] -12.3% | [4] -16.6% | [5] -21.1% | [6] -20.1%

COc1ccc(OC)c(/C=C/c2cnnc3ccccc23)c1
inactive: [1] 12.6% | [2] 12.8% | [3] 19.2% | [4] -2.95% | [5] 6.75% | [6] 32%

C=CCOC(=O)NC(CCC(N)=O)C(=O)O (configuration not stated)
inactive: [1] 19.7% | [2] 1.1% | [3] 14.7% | [4] 9.5% | [5] -1% | [6] 16.3%

Nc1ccc(/C=C\C(=O)c2ccccc2)cc1
inactive: [1] 16.4% | [2] 1.05% | [3] 12.1% | [4] 12.6% | [5] 4.25% | [6] 17.4%

CCCCC1SCC(=O)N1c1nncs1 (configuration not stated)
inactive: [1] 6.35% | [2] 24% | [3] 5.4% | [4] -3.8% | [5] 16.7% | [6] -3.2%

O=S(=O)(/N=C(Cl)/C(Cl)=N/S(=O)(=O)c1ccccc1)c1ccccc1
inactive: [1] 15.3% | [2] -1.65% | [3] 22.7% | [4] -9.9% | [5] -0.1% | [6] 5.3%

COC(=O)C1=CC(O)CCC1c1ccc(OC)cc1 (configuration not stated)
inactive: [1] -6.2% | [2] -10.7% | [3] -13.2% | [4] -5.8% | [5] -5.45% | [6] -19.2%

Cc1onc2c1c(=O)n(C)c(=O)n2C
inactive: [1] -6.25% | [2] -1.95% | [3] -3.55% | [4] -20.1% | [5] -7.45% | [6] -2.25%

COC(=O)C1(CC(=O)c2ccc(C)cc2)NC(=S)NC(=O)C1C#N (configuration not stated)
inactive: [1] -4.7% | [2] -4.8% | [3] -30.1% | [4] -8.65% | [5] -34.6% | [6] -0.85%

Clc1ccccc1-c1c2ccccc2cc2c1ccc1ccccc12
inactive: [1] -12.1% | [2] -14.5% | [3] -7.75% | [4] -0.85% | [5] 5.45% | [6] -4.7%

Cc1cccc(CN)n1
inactive: [1] -2.55% | [2] -29.2% | [3] 17.4% | [4] 4.05% | [5] -5.85% | [6] 2.15%

COc1cc2c3c(c1)nc(C)n3C(=O)C(C)S2 (configuration not stated)
inactive: [1] -26.8% | [2] -46.9% | [3] -22.9% | [4] 12.3% | [5] 11.3% | [6] -22%

O=C1CC(C(=O)O)C(C(Cl)(Cl)Cl)O1 (configuration not stated)
inactive: [1] -18.9% | [2] -26.4% | [3] 1.8% | [4] -22.7% | [5] -6.7% | [6] -1.2%

O=CC(NC(=O)C(O)C(O)C(O)C(O)CO)C(O)C(O)C(O)CO (configuration not stated)
inactive: [1] -13.2% | [2] 6.8% | [3] -1.45% | [4] -40% | [5] -0.95% | [6] 1.15%

CCc1ccc(NC(=O)CCC(=O)O)cc1
inactive: [1] -1.15% | [2] -9.15% | [3] 4.75% | [4] -90.5% | [5] -4.9% | [6] -16.9%

Fc1ccc(N2CSC(=S)N(c3ccc(F)cc3F)C2)c(F)c1
inactive: [1] 8.95% | [2] -5.7% | [3] 31.5% | [4] 6.8% | [5] 28.9% | [6] 18.8%

O=C1c2ccccc2C(=C(c2ccccc2)c2ccccc2)c2ccccc21
inactive: [1] 29.1% | [2] -19.5% | [3] -10.3% | [4] 10.6% | [5] 5.35% | [6] -4.75%

O=C(O)c1c(F)c(F)c(C(=O)O)c(F)c1F
inactive: [1] 6.25% | [2] -15.8% | [3] 16.3% | [4] 15.1% | [5] 14.9% | [6] 11.5%

CS(=O)(=O)/C=C/c1ccccc1
inactive: [1] -19.4% | [2] -8.15% | [3] -7.35% | [4] 1.8% | [5] -2.1% | [6] 0.75%

CC(N)(CCSCP(=O)(O)O)C(=O)O (configuration not stated)
inactive: [1] -22.1% | [2] -7.4% | [3] -19.5% | [4] -26.9% | [5] -7.45% | [6] -27.4%

COc1cc(CCCO)ccc1O
inactive: [1] 0.85% | [2] 13.8% | [3] 0.25% | [4] -48.1% | [5] 9.1% | [6] -4.1%

O=C1NC(=O)C2(CC3CCCCC3CC2c2ccccc2)N1 (configuration not stated)
inactive: [1] 17.1% | [2] 13.3% | [3] 12.8% | [4] 3.1% | [5] 10.3% | [6] 10.9%

CN1C/C(=C\c2ccc(N(C)C)cc2)C(=O)/C(=C/c2ccc(N(C)C)cc2)C1
inactive: [1] -17.6% | [2] -8.05% | [3] -2.2% | [4] -1.35% | [5] 4.05% | [6] -9.85%

CCOC(=O)C(=O)Nc1cccc(NC(=O)C(=O)OCC)n1
inactive: [1] 2.5% | [2] -21.6% | [3] -19.1% | [4] 4.4% | [5] -13.8% | [6] -6.05%

CC1CN=C(N(Cc2ccc(F)cc2)C(=O)Nc2ccc(Cl)cc2)S1 (configuration not stated)
inactive: [1] -35.5% | [2] -8.95% | [3] -41.5% | [4] 1.6% | [5] 7.7% | [6] -34.3%

O=S1(=O)NC(=NC2CCCC2)c2ccccc21
inactive: [1] 0.7% | [2] -12.4% | [3] -3.55% | [4] -35.8% | [5] -7.75% | [6] 1.15%

CC(C)CC(=O)C(C)C(C)C (configuration not stated)
inactive: [1] 12.4% | [2] -1.85% | [3] 4.25% | [4] -4.25% | [5] 4% | [6] 1.5%

Nc1[nH]c(=S)[nH]c(=O)c1N=O
inactive: [1] -2.75% | [2] -2.55% | [3] -5.75% | [4] -14.7% | [5] -4.1% | [6] 3.95%

O=C(CNC(=O)c1ccccc1)Nc1ccc([N+](=O)[O-])cc1
inactive: [1] 15.2% | [2] -0.65% | [3] -1.5% | [4] 26.8% | [5] 22.6% | [6] 5.7%

O=C(O)c1ccc(SSc2ccc(C(=O)O)cn2)nc1
inactive: [1] 9.9% | [2] 19.1% | [3] -13.3% | [4] -8.5% | [5] 6.7% | [6] 14.9%
